Most compounds without a hit are left out; they make up all but 1.6% or so of the library.
KCNQ2 inh = blocks the rat KCNQ2 potassium channel. O88943. CHO-K1 KCNQ2, FluxOR thallium flux, 20 min; hits give low values. B-score at 10 µM. actives 1.1% (n = 310,000). AID 2156;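 active = fluorescence ratio B-score at most minus 3 library SDs, with starting brightness B-score within 2 library SDs, cut at about -5.5 in these data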
Target sequence (O88943 whole entry, looked up): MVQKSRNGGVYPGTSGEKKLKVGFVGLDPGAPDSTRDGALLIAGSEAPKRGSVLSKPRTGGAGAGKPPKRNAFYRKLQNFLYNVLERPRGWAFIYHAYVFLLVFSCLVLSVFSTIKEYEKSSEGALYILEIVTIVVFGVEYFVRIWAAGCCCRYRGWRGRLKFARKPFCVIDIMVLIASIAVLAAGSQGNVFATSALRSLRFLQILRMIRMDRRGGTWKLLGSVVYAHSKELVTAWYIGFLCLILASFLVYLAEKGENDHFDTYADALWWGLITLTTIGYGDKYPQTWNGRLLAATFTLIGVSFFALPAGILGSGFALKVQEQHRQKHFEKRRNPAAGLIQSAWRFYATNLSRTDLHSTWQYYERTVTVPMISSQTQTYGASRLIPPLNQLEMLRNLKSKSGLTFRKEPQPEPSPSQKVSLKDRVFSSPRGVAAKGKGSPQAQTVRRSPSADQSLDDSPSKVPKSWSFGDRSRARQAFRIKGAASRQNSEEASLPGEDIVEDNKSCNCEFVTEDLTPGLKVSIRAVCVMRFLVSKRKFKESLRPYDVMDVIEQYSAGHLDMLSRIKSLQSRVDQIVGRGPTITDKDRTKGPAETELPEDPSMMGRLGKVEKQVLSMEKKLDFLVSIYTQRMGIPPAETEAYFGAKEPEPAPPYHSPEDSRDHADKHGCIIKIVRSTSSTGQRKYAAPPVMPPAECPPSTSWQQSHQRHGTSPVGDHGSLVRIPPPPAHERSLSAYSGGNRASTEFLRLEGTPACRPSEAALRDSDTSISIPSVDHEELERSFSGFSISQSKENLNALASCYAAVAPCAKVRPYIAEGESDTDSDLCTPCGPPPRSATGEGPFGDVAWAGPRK
KCNQ2 pot = potentiators of rat KCNQ2 potassium channel; O88943; CHO-K1 KCNQ2, FluxOR thallium flux fluorescence; hits give high values; B-score at 10 µM; actives 0.54% (n = 310,000); AID 2239;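 active = fluorescence ratio B-score at least 3 SD of library B-scores, with initial fluorescence B-score within 3 of them, cut at about 5.3 in these data; same plate scores as AID 2156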;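 note: B-score of peak minus minimum over baseline fluorescence ratio after K+ and Tl+ stimulus; positive B-score means potentiation of KCNQ2 with more thallium influx and brighter signal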
* marks the source's active call; other numbers are inactive results.

`C=CCn1c(SCc2ccc(C(=O)OC)cc2)nnc1-c1sc(N)nc1C` gave KCNQ2 inh inactive and KCNQ2 pot 0.11.
`Cc1cccc(-n2c(SCC(N)=O)nc3c(c2=O)C2(CCCC2)Cc2ccccc2-3)c1` gave KCNQ2 inh -6.8* and KCNQ2 pot -6.8.
COc1ccccc1NC(=S)NCCc1ccc(Cl)cc1 was read as KCNQ2 inh -6.2* and KCNQ2 pot -6.2.
`COC(=O)c1cc(OC)c(OC)cc1NC(=O)c1cc(-c2ccccc2)nc2ccccc12` gave KCNQ2 inh inactive.
O=C1NC(NS(=O)(=O)c2ccc(Cl)cc2)(C(F)(F)F)C(=O)N1c1ccccc1 (configuration not stated) was read as KCNQ2 inh inactive and KCNQ2 pot 1.3.
`O=C(O)c1ccccc1C(=O)N(Cc1ccccc1)Cc1ccccc1` gave KCNQ2 inh inactive.
For CCc1ccc(C(=O)CSc2n[nH]c(-c3ccncc3)n2)cc1 the results were KCNQ2 inh inactive and KCNQ2 pot 6.3*.
Screening C/C(CC(=O)Nc1cc(C)ccn1)=N\NC(=O)C(=O)Nc1cccc(C)c1 returned KCNQ2 inh inactive and KCNQ2 pot 5.4*.
Cc1cc(/C=N/n2cnnc2)c(C)n1-c1ccc(OCc2ccc(Cl)cc2Cl)cc1 was read as KCNQ2 inh inactive.
For O=C(CCCN1C(=O)/C(=C/c2ccco2)SC1=S)Nc1ccccc1C(=O)O the results were KCNQ2 inh inactive and KCNQ2 pot 1.1.
Screening CCOc1ccccc1-c1ccc(C(=O)NCc2ccccc2)o1 returned KCNQ2 inh -5.8* and KCNQ2 pot -5.8.
COc1cc2c(cc1OC)C(c1ccc(-c3ccccc3Cl)o1)=NCC2 was read as KCNQ2 inh -8.3* and KCNQ2 pot -8.3.
CC(C)(C)CC(=O)N[C@@H](Cc1ccccc1)c1nc2ccccc2[nH]1 was read as KCNQ2 inh -7.2* and KCNQ2 pot -7.2.
For COc1ccc(C(=O)Cn2c(=N)n(C)c3ccccc32)cc1 the results were KCNQ2 inh inactive.
`COc1ccc(CC(=S)NCCc2ccccc2)cc1` gave KCNQ2 inh -6* and KCNQ2 pot -6.
`Cc1cc(Cl)ccc1NC(=O)CSc1nnc(-c2ccncc2)n1Cc1ccco1` gave KCNQ2 inh inactive and KCNQ2 pot 1.6.
`COC(=O)c1nnn(-c2nonc2N)c1CSCCO` gave KCNQ2 inh inactive.
`CCOC(=O)C1=C(c2ccccc2)NC(N)=NC1c1ccc(OCc2ccc(Cl)cc2)c(OC)c1` (configuration not stated) gave KCNQ2 inh -6.2* and KCNQ2 pot -6.2.
For CCN(CC)S(=O)(=O)c1cc(-c2nnc(-c3ccc(Br)cc3)o2)ccc1Br the results were KCNQ2 inh -7* and KCNQ2 pot -7.
`Cc1ccccc1NC1=NC(=S)N(c2ccccc2)C12CCOC(C)(C)C2` (configuration not stated) gave KCNQ2 inh inactive and KCNQ2 pot 0.22.
For CC(C)CC(NC(=O)c1ccc(Cl)cc1)C(=O)OCC(=O)c1ccc2c(c1)NC(=O)CO2 (configuration not stated) the results were KCNQ2 inh inactive and KCNQ2 pot 0.91.
Screening CN1c2ccccc2C(C)(C)C12CC(CCl)=NO2 (configuration not stated) returned KCNQ2 inh inactive and KCNQ2 pot 0.63.
CCOc1ccc(/C=N\NC(=O)CC(=O)NCCc2ccccc2)cc1 was read as KCNQ2 inh inactive.
`O=c1c2c(nc(NCCO)n1CC1CCCCC1)-c1ccccc1CC21CCCC1` gave KCNQ2 inh -8.8* and KCNQ2 pot -8.8.
`CC1CCCN(CCCNC(=O)c2nn(C)c3c2CSc2ccccc2-3)C1` (configuration not stated) gave KCNQ2 inh inactive and KCNQ2 pot 0.05.
Screening Cc1ccc(NC(=O)c2cc(-c3ccccc3)nn2-c2ccccc2)cc1 returned KCNQ2 inh -5.7* and KCNQ2 pot -5.7.
Screening Cc1ccc(S(=O)(=O)NCC(=O)NCc2cc(=O)n(C)c(=O)n2C)cc1 returned KCNQ2 inh inactive and KCNQ2 pot 0.21.
`O=C(Nc1ncc(S(=O)(=O)c2ccc([N+](=O)[O-])cc2)s1)c1cccnc1` gave KCNQ2 inh inactive.
For COc1ccc(OCC(=O)N2CCc3ccccc3C2)cc1 the results were KCNQ2 inh inactive.
For O=C(O)c1ccc(CNC(=O)c2ccccc2NC(=O)c2ccc([N+](=O)[O-])cc2)cc1 the results were KCNQ2 inh inactive.
Screening Cc1nn2c(N3CCN(C(=O)c4ccco4)CC3)cc(C(C)(C)C)nc2c1-c1ccccc1 returned KCNQ2 inh -6.5* and KCNQ2 pot -6.5.
For O=C(NCc1ccco1)c1cc2nc(-c3ccc4c(c3)OCO4)cc(C(F)(F)F)n2n1 the results were KCNQ2 inh -8.2* and KCNQ2 pot -8.2.
For COCCNCC(=O)Nc1ccc(C)c(S(=O)(=O)N2CCCCC2)c1 the results were KCNQ2 inh inactive.
`CC(C)CC(NS(=O)(=O)OCC(Cl)(Cl)Cl)c1ccccc1` (configuration not stated) gave KCNQ2 inh inactive.
`Cc1ccsc1/C=N/N1CCN(c2ccccn2)CC1` gave KCNQ2 inh inactive.
COC(=O)c1cn(NC(=O)Cc2ccc(Cl)cc2)c(=O)c2ccccc12 was read as KCNQ2 inh inactive and KCNQ2 pot 18*.
Screening Cc1ccc(NCc2ccccc2F)cc1 returned KCNQ2 inh inactive.
Screening COc1cccc(C(=O)N/N=c2\sc3ccccc3n2C)c1 returned KCNQ2 inh inactive and KCNQ2 pot 2.1.
For COc1ccccc1OCCNC(=O)CC(NC(C)=O)c1ccccc1 (configuration not stated) the results were KCNQ2 inh inactive and KCNQ2 pot 0.08.
CCOc1ccccc1C(=O)NC(C(=O)NCc1ccccc1OC)C(C)C (configuration not stated) was read as KCNQ2 inh -6.2* and KCNQ2 pot -6.2.
Screening O=C(NCc1ccccc1)C(c1ccccc1)N(Cc1cccs1)C(=O)c1cnccn1 (configuration not stated) returned KCNQ2 inh inactive.
For O=C(COc1ccc(Cl)cc1Cl)OCn1nnc2ccccc2c1=O the results were KCNQ2 inh inactive and KCNQ2 pot 2.4.
Screening CC(C)CCNC(=O)CN(Cc1cccs1)C(=O)CCC(=O)Nc1nccs1 returned KCNQ2 inh inactive and KCNQ2 pot 3.
Screening CN1c2ccccc2C(C)(C)C12C=Cc1cc(O)ccc1O2 (configuration not stated) returned KCNQ2 inh -7.1* and KCNQ2 pot -7.1.
`CC1CCc2c(sc(NC(=O)c3cccs3)c2C(=O)O)C1` (configuration not stated) gave KCNQ2 inh inactive and KCNQ2 pot 2.
`O=C(Nc1ccccc1)N1CCc2ccccc21` gave KCNQ2 inh inactive.
`COc1ccc(C(=O)Nc2cccc(OC(=O)c3ccc(C)c(C)c3)c2)cc1` gave KCNQ2 inh inactive.
For C=CCSC1=N/C(=C\c2cc(OCC)c(OC(C)=O)c([N+](=O)[O-])c2)C(=O)S1 the results were KCNQ2 inh inactive and KCNQ2 pot 7.1*.
For CC(Sc1nc(-c2ccc(F)cc2)cs1)C(=O)N1c2ccccc2CC1C (configuration not stated) the results were KCNQ2 inh inactive.
For COc1ccc(NCc2nnc(SCC(=O)c3ccc(OC)cc3)o2)cc1 the results were KCNQ2 inh inactive and KCNQ2 pot 0.8.
`CC(C)[C@@H]1CC[C@@H](C)c2c(-c3ccccc3)n[nH]c21` gave KCNQ2 inh -7.2* and KCNQ2 pot -7.2.
O=C(Cn1cncc1-c1ccc([N+](=O)[O-])cc1)Nc1ccccc1F was read as KCNQ2 inh inactive and KCNQ2 pot 0.04.
For COCCNC(=O)c1ccccc1NC(=O)c1ccc(Cl)c(S(=O)(=O)Nc2ccc(C)cc2C)c1 the results were KCNQ2 inh inactive.

Assay outcomes as filed in PubChem.
